LDHA block: inhibitors of human lactate dehydrogenase A | P00338 | purified LDHA, NADH/diaphorase-resazurin fluorescence; hits give low values | activity change, % (values are at about 110 or 230 µM) | hit rate 0.15% among 480,000; in the data active means activity change below about -30%; inconclusive means mostly about -25% to -30%;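 further: plate controls were DMSO wells for no effect and wells without enzyme for full effect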
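LDH5 2 nM; NADH 0.06 mM, pyruvate 0.2 mM; 200 mM Tris pH 7.4, EDTA, Tween-20; 5 min RT. Detection: diaphorase 0.133 mg/mL + resazurin 37 µM, fluorescence ex540/em590 at 0 and 20 min; normalized to enzyme-free and DMSO wells.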
12-LOX inh: blocks human arachidonate 12S-lipoxygenase; hit rate 1.1% among 580,000; P18054; AID 1671190; purified 12hLO, xylenol orange hydroperoxide absorbance; Potency, µM (top dose mostly 108 µM), for the others: at the top dose activity change, negative = inhibition, hits mostly inhibitors; further: potency means the concentration at half of the fitted maximal effect; on the % scale 0 is the no-effect control and ±100 the full control effect
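Hydroperoxide product was detected by ferrous iron/xylenol orange as the 573 to 405 nm absorbance ratio. Arachidonic acid at 40 uM (final) was turned over for 30 min at room temperature by 150 nM human 12hLO, pH 7.0 Hepes buffer, after 15 min compound preincubation.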
Nrf2 block: inhibitors of Nrf2 signaling | AID 504444 | hit rate 2.1% among 360,000 | Potency, µM (top dose mostly 46 µM), for inactives: at the highest dose activity change, negative = inhibition, hits mostly inhibitors | A549 ARE-Fluc reporter, luciferase luminescence, 18-24 h; further: potency means the concentration at half of the fitted maximal effect; on the % scale 0 is the no-effect control and ±100 the full control effect; nearly all actives have a fitted effect of over 60% in size
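A549 ARE_Fluc cells, 5000/well, 5% FBS OPTI-MEM; compounds in dose-response, 18-24 h at 37 °C/5% CO2; CellTiter-Fluor viability read (Ex 405/Em 525), then BugLite luciferase luminescence = Nrf2 activity.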
A549 tox: kills or reduces viability of A549 cells in Nrf2 counter-screen. A549 ARE-Fluc cells, CellTiter-Fluor viability, 18-24 h. Potency, µM (titrated, usually from 46 µM), inactives show at the top dose activity change, negative = cytotoxicity, most hits filed as inhibitors. hit rate 0.16% among 390,000. AID 504648; further: potency means the concentration at half of the fitted maximal effect; on the % scale 0 is the no-effect control and ±100 the full control effect
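A549 ARE_Fluc cells in 5% FBS OPTI-MEM were exposed to compounds in concentration-response for 18-24 h at 37 deg C. Viability was read by CellTiter-Fluor fluorescence (Ex 405/Em 525) after 30 min, before the luciferase read.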
IDH1 R132H inh: blocks human mutant IDH1 R132H enzyme; O75874; IDH1-R132H enzyme, NADPH consumption, diaphorase/resazurin fluorescence; Potency, µM (highest dose often 76.6 µM), inactives show at the highest dose activity change, negative = inhibition, hits mostly inhibitors; hit rate 0.093% among 390,000; AID 602179; further: potency means the concentration at half of the fitted maximal effect; on the % scale 0 is the no-effect control and ±100 the full control effect; nearly all actives have a fitted effect of over 65% in size
Target sequence (O75874 whole entry R132H, stated change not applied): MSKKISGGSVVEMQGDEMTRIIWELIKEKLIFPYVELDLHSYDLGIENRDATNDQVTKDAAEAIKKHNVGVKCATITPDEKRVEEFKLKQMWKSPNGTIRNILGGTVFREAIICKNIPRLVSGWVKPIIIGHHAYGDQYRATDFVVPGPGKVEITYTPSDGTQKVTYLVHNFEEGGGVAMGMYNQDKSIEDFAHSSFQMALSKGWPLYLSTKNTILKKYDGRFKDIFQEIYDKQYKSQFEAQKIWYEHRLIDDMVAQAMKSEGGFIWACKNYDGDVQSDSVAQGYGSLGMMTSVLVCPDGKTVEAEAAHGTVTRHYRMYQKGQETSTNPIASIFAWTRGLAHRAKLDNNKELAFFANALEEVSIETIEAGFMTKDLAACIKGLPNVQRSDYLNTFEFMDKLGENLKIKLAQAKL
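IDH1-R132H (0.5 ug/mL dispensed) in pH 7.5 Tris buffer was preincubated 30 min with compound, then given a substrate mix of 0.016 mM NADPH and 2 mM alpha-KG for 80 min at room temperature; remaining NADPH was read by diaphorase/resazurin fluorescence.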
Nrf2 activator: activates Nrf2 signaling. AREc32 ARE-luciferase reporter (MCF7-derived line), luminescence, 24 h. hit rate 0.31% among 410,000. AID 624171. Potency, µM (titrated, usually from 46.1 µM), for the others: top-dose activation, usual class: activators; further: potency means the concentration at half of the fitted maximal effect; % of control where 0% means no effect; nearly all actives have a fitted effect of over 65% in size
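Luminescent ARE reporter assay in AREc32_Fluc cells: overnight plating at 37 deg C, 24 hr compound incubation, Steady-Glo added, 30 min RT before reading.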
Numbers without * were called inactive; ? = inconclusive; / = no result shown; [ ] = dose if it differs, or a comment. A selection: hits, their analogues and other compounds. The true share with any hit is near 2.7%. Unless noted, the call rests on the fitted dose curve; in most records, active means well fitted curve in the direction sought with a large enough effect; inconclusive means small, poorly fitted or top-dose-only effect, or another doubt; inactive means no such curve, though single readings can be large; an effect the other way counts as inactive or inconclusive.

SMILES | LDHA block | 12-LOX inh | Nrf2 block | A549 tox | IDH1 R132H inh | Nrf2 activator
COc1ccc2cc(CNc3ccc(C)cc3)c(=O)n(CC(=O)Nc3ccc(C)cc3C)c2c1 | 36 | 7.9µM* | / | / | / | /
COc1ccc(-n2c(SCC3CCOCO3)nnc2-c2ccccc2)cc1OC (stereo not drawn) | 3 | 1% | / | / | / | /
Cc1nn(-c2ccccc2)c(Cl)c1/C=C1\SC(=S)N(CCCCCC(=O)O)C1=O | -6 | -24% | -8% | -8% | -21% | ?
CCN1C(=O)[C@H]2[C@@H](c3ccc(-c4ccc(Cl)c(Cl)c4)cc3)N[C@@](C)(C(=O)OC)[C@H]2C1=O | 1 | 40µM* | ? | 0% | 9% | 4%
NC1=NC(c2ccccc2)C=C(c2ccccc2)O1 (stereo not drawn) | 3 | -11% | / | / | / | /
Cc1ccc(NC(=O)c2ccccc2NS(=O)(=O)c2ccc(Cl)s2)cc1S(=O)(=O)N1CCOCC1 | -3 | ? | 23µM* | ? | -13% | 2%
CC1(C)[C@H]2CC[C@@H](CNC(=O)N3CCCC3)[C@@H]1C2 | / | 34%[176 µM] | / | / | / | /
Cc1ccc(N=Cc2c(C)[nH]n(-c3nc4ccccc4[nH]3)c2=O)cc1 | -2 | -16% | 21µM* | 7% | -2% | -1%
O=C1ON=C(c2ccccc2)/C1=C/c1ccc(O)cc1 | -17 | 45µM* | 10% | 14% | 11% | 3%
CCc1ccc(NC(=O)C2CCN(S(=O)(=O)c3ccc4c(c3)N(C(C)=O)CCO4)CC2)cc1 | -9 | / | 23µM* | 1% | -5% | 3%
O=C(CCl)N1c2ccccc2SCC1c1ccccc1 (stereo not drawn) | 1 | 20µM* | 26µM* | ? | 0% | -1%
O=C(O)c1ccc(NC(=S)NC(=O)c2ccc(-c3ccc(Br)cc3)o2)cc1 | -5 | 18µM* | 7% | 1% | 19% | 0%
CC1=NOC(=O)/C1=C/c1ccc(O)c(Br)c1 | -9 | ? | -18% | -2% | -2% | 0%
COC(=O)NNC(=S)NC(=O)c1ccccc1 | 0 | ? | / | / | / | /
COc1ccc(S(=O)(=O)Nc2cccc(C(C)=O)c2)cc1Br | 3 | 5% | ? | 2% | 9% | 5%
CCc1ccc(C(=O)NC(Cc2ccccc2)C(=O)O)cc1 (stereo not drawn) | 11 | 4% | / | / | / | /
O=c1c2ccccc2sn1-c1ccc(F)cc1 | -31* | ? | -11% | 0% | -12% | 20%
COc1cc(NC(=S)Nc2ccccn2)cc(OC)c1 | -8 | 32µM* | 11% | 0% | -1% | 27%
Cc1cc(OCc2cc(C(=O)N3CCN(C)C(=O)[C@@H]3C)no2)cc(C)c1Cl | -3 | -11% | 21µM* | -10% | -6% | 0%
Cc1ccc(S(=O)(=O)NN(Cc2ccccc2)Cc2ccccc2)cc1 | 2 | 16µM* | / | / | 0% | -1%
CN(Cc1nc(Cc2ccccc2F)no1)Cc1cccc2ncccc12 | 0 | 0% | 18µM* | -21% | 2% | 0%
COC(=O)C1CCN(Cc2cc(=O)oc3ccc(Cl)cc23)CC1 | -15 | 16µM* | / | / | / | /
COc1ccccc1OC(=O)CCN1c2ccccc2Sc2ccccc21 | 0 | -17% | 1% | -1% | 5% | 1%
Cc1ccc(O)c(NC(=O)c2noc3c2CCCC3)c1 | -5 | -25% | 1% | -3% | -3% | 7.9µM*
COc1cccc(Cn2cnc3c2c(=O)n(C)c(=O)n3C)c1 | -5 | -1% | 13µM* | -1% | -9% | -1%
COCCNC(=S)N/N=C(\C)c1ccc(Cl)c(Cl)c1 | 0 | ? | -1% | 0% | 3% | 6%
CC1CN(CC(=O)Nc2cccc(C(=O)Nc3cccc(C(F)(F)F)c3)c2)CC(C)O1 (stereo not drawn) | 3 | 19% | 16µM* | -22% | 5% | 2%
O=S(=O)(c1ccccc1F)N1CCN(CCc2ccccc2)CC1 | 0 | 84% | 18µM* | -4% | 2% | 4%
Cc1ccc(NC(=S)NNc2ccc(C(=O)O)cc2[N+](=O)[O-])cc1C | -8 | 1.4µM* | -15% | -2% | 16% | -1%

Bioassay records deposited in PubChem by National Center for Advancing Translational Sciences (NCATS).
